Source: PubChem BioAssay (NCATS)
Results filed as inconclusive are left out. The source made the active and inactive calls. Calls come from the whole dose curve; as a rule, active = well fitted curve in the direction sought with a large enough effect; inconclusive = small, poorly fitted or top-dose-only effect, or another doubt; inactive = no such curve, though single readings can be large; an effect the other way counts as inactive or inconclusive.

Key:
[1] = qHTS Assay for Identifying Gametocytocidal Compounds (AID 743244);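 note: % is set by controls: 0 for no effect and ±100 for the full control effect; actives lower the fluorescent signal which means gametocytes are killed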; conditions: P. falciparum 3D7 stage III-V gametocytes, alamarBlue, 72 h; max response: hits give low values
Procedure, shortened: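 Compounds are pinned into medium, gametocytes (stage III–V, 3D7, 20,000 cells/well) added, and plates held 72 h at 37 °C in 5% CO2. AlamarBlue follows for 24 h before fluorescence reading.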

[2] = qHTS assay for measurement of the activity of small molecule inhibitors on Zika virus induced Caspase-3 activity in human iPSC derived neural progenitor cells (hNPCs) (AID 1224857); note: % of control where 0% means no effect; nearly all actives have a fitted effect of over 65% in size
Procedure, shortened: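 Pretreat hNPCs with compound 1 h; infect ZIKV 2 FFU/cell; 6 h 37 C, 5% CO2; Caspase-Glo 3/7, 30 min RT; luminescence; normalize to no-virus and virus-only wells.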

[3] = qHTS assay for measurement of the activity of small molecule inhibitors on Zika virus induced Caspase-3 activity in human astrocytoma cells (AID 1224859);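 note: plate controls were ZIKV-infected untreated cells for no effect and uninfected cells for full effect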
Procedure, shortened: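 Human SNB-19 astrocytoma cells in RPMI 1640 with 10% FBS receive compound one hour ahead of Zika virus at 2 FFU/cell. After 6 h infection, caspase-3/7 activity is detected by Caspase-Glo luminescence.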

[4] = qHTS assay to identify small molecule inhibitors of chordoma cells - UCH-1 (AID 1259355); note: % is set by controls: 0 for no effect and ±100 for the full control effect; nearly all actives have a fitted effect of over 55% in size
Procedure, shortened: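 A 48hr growth-inhibition format: each drug tested at 15 concentrations together with added auranofin, camptothecin, doxorubicin, rubitecan and topotecan, with cell viability quantified as CellTiter-Glo luminescence.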

[5] = qHTS assay to identify small molecule inhibitors of chordoma cells - UCH-2 (AID 1259356); note: series mostly up to about 46 µM; % is set by controls: 0 for no effect and ±100 for the full control effect
[6] = P-glycoprotein substrates identified in KB-8-5-11 adenocarcinoma cell line, qHTS therapeutic library screen (AID 1346987); conditions: outcome: dose series up to 44.5 µM; note: series mostly up to about 44 µM; % is set by controls: 0 for no effect and ±100 for the full control effect; nearly all actives have a fitted effect of over 65% in size
Procedure, shortened: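 Human cervical adenocarcinoma KB-8-5-11 cells, selected in colchicine to over-express P-gp and assayed without it, were exposed for 72 h to titrated compounds. An ATP-based luminescent viability signal gave AC50.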

C[N+](C)(C)CC[N+]1(C)Cc2c(Cl)c(Cl)c(Cl)c(Cl)c2C1
inactive: max response [1] -6.87% | outcome [2] | outcome [3] | outcome [4] | outcome [5] | outcome [6]

CN(C/C=C/C#CC(C)(C)C)Cc1cccc2ccccc12
inactive: max response [1] -1.43% | outcome [2] | outcome [3] | outcome [4] | outcome [5] | outcome [6]

N[C@@H](Cc1ccc(O)cc1)C(=O)O
inactive: max response [1] 0.124% | activity change, negative = inhibition [2] 4.45% [at 9.06 µM] | activity change, negative = inhibition [3] -11% [at 9.06 µM] | outcome [4] | outcome [5] | outcome [6]

NS(=O)(=O)c1cc2c(cc1C(F)(F)F)NCNS2(=O)=O
inactive: max response [1] -4.2% | outcome [2] | outcome [3] | outcome [4] | outcome [5] | outcome [6]

O=C(O)c1ccc[n+]([O-])c1
inactive: max response [1] -6.63% | outcome [2] | outcome [3] | outcome [4] | outcome [5] | outcome [6]

Nc1ccncc1N
inactive: max response [1] 8.86% | outcome [2] | outcome [3] | outcome [4] | outcome [5] | outcome [6]

O=C(O)/C=C/c1ccc(Cn2ccnc2)cc1
inactive: max response [1] 13.5% | outcome [2] | outcome [3] | outcome [4] | outcome [5] | outcome [6]

COc1ccc(C(=O)N2CCN(CC(=O)N3CCOCC3)CC2)cc1
inactive: max response [1] -4.8% | outcome [2] | outcome [3] | outcome [4] | outcome [5] | outcome [6]

Cc1c(NC(=O)c2cccnc2)c(=O)n(-c2ccccc2)n1C
inactive: max response [1] -5.32% | outcome [2] | outcome [3] | outcome [4] | outcome [5] | outcome [6]
